Data reported in ChEMBL document CHEMBL4513216, “Probing the Open Global Health Chemical Diversity Library for Multistage-Active Starting Points for Next-Generation Antimalarials” (ACS Infect Dis, 2020).
In all, about 65,000 compounds went through this assay and about 2,100 (3.2%) showed an effect of 50% or more. The median lay at about -52%. The list comes from a sample in which strong results are over-represented; it also holds similar structures and randomly drawn compounds.

system: Plasmodium falciparum; assay: Screen against P. falciparum Asexual Blood Stage (ABS), at 5uM; assay type: functional, Dd2; details: tested at 5 uM

SMILES | INHIBITION [%]
COc1ccccc1NC(=O)N(CCO)Cc1ccsc1 | -19.5
CC(=O)N1CCN(C[C@H]2CC[C@@H](Cc3ccc4ncccc4c3)O2)CC1 | -16.4
CNC(=O)CN1CCCC12CCN(C(=O)c1ccoc1)CC2 | 53.1
O=C(COc1ccc2c(c1)CCC2)NS(=O)(=O)c1cncc(Br)c1 | -108
Cc1c(C(=O)NCC2CCS(=O)(=O)C2)cnn1-c1ccccc1 (configuration not stated) | -29.9
CCN1CCCC(O)(CN(C)Cc2ccccc2F)C1 (configuration not stated) | 57.5
Cc1ccsc1CNCCCOc1ccccn1 | 54.4
COCCNc1ccc(CC2CCCNC2)cn1 (configuration not stated) | -56.2
COc1ccc(C)cc1NC(=O)Nc1cnc(N2CCCC2)nc1 | -26.2
COc1cccc(CC(=O)N2CCCC2c2nc(C)c(C)c(O)n2)c1 (configuration not stated) | -102
Cc1ccc(CN2Cc3nnn(C)c3C(COCC3CC3)C2)s1 (configuration not stated) | -90.4
CC(C)CN1CCCC1c1ccc(C(=O)Nc2cc[nH]n2)s1 (configuration not stated) | 44.6
Cc1nc(C2(O)CCCNCC2)sc1CCOc1ccc(F)cc1 (configuration not stated) | 34.5
Cc1ccc(S(=O)(=O)N2C[C@H](C3CC3)[C@@H](N)C2)cc1F | 14.8
CN(Cc1nccn1C)C1CCCN(CCCc2ccccc2)C1 (configuration not stated) | 63.9
CN(C)CC(=O)N1CCCCC1c1nc(N)ncc1-c1ccccc1 (configuration not stated) | 50.9
CSCCCN1CCN(c2ccc(Cl)cn2)CC1 | 30.7
CC(=O)N1CC[C@H](c2nc3cc(F)ccc3o2)C1 | -105
COCc1nc(C(=O)N2CCCC(n3ccnc3)C2)cs1 (configuration not stated) | -141
CNC(=O)CNC1CC2(CCN(c3ncccn3)CC2)c2ccccc21 (configuration not stated) | -84.5
c1cc(CCN2CCC(NCc3ccsc3)CC2)ccn1 | -8.86
Cc1occc1C(=O)N1CC[C@H]2C[C@@H](c3nnc(C4CC4)o3)O[C@@H]2C1 | -11.7
Cn1ccnc1C(=O)N[C@@H]1CN(CC2CCOCC2)[C@@H]2CCCO[C@@H]21 | -60

SMILES | INHIBITION [%]
CCN(CC)S(=O)(=O)N1CC[C@H](c2ccccc2)[C@@H]2[C@H]1CCCCN2C | 41.2
CN(C)c1nccc(N2CCO[C@H]3CN(Cc4nccn4C)C[C@H]32)n1 | -73.7
COCC(=O)N1CCC2(CCCN(Cc3cc(OC)ccc3F)C2)C1 (configuration not stated) | -70
O=C(CCc1nccs1)N1CCN(c2ccccn2)CC1 | -127
Cc1csc(N2CCN(CC(=O)Nc3ccncc3)CC2C)n1 (configuration not stated) | -32.7
CS(=O)(=O)NCC1CCCCN1Cc1ccccc1C#N (configuration not stated) | -34.1
Cn1cc(C(=O)N2CCCC(c3cnccn3)C2)cn1 (configuration not stated) | -55.6
Cc1ccccc1NC(=O)CCNC(=O)c1ccoc1 | -37.5
c1cnn(CC2CCCN2Cc2cn3ccsc3n2)c1 (configuration not stated) | 64.9
CNC(=O)CN1CCC(OCc2ccc(Cl)c(Cl)c2)CC1 | -0.573
COc1ccc(CN2CCc3ncnc(OC(C)C)c3CC2)cc1 | 63.6
CN(C)CC(C)(O)CNC(=O)Nc1sc2ccccc2c1Cl (configuration not stated) | 63.2
Cn1cnnc1C1CCCN(C(=O)NCCn2ccnc2)C1 (configuration not stated) | -164
CC(=O)N1CCCC1c1cncc(Oc2ccc(F)cc2)n1 (configuration not stated) | -118
Cc1noc(C)c1CN(C)C(=O)NC1CCN(C2CC2)CC1 | -155
c1ccc(NCc2cnc3n2CCN(C2CCOC2)CC3)nc1 (configuration not stated) | -124
CN(Cc1cccnc1)[C@@H]1CN(c2ccccn2)[C@@H]2CCCO[C@H]12 | -39.4
CN(C)C(CNCc1nc(-c2ccsc2)no1)c1cccs1 (configuration not stated) | 12.3
COC(=O)CNC(=O)c1nc(-c2ccccc2OC)c2cnccn12 | -115
Cn1ccnc1-c1nccn1-c1cccc(CN2CCCC2)c1 | -2.05
CN(CCc1ccccc1)Cc1c(C2CCOCC2)[nH]c2ncccc12 | -22.4
CCn1cnnc1CNC(=O)N1CCN(c2ccccc2OC)CC1 | -69.5
Cc1ccc(CN2CCn3cc(CN4CCN(C)CC4)nc3C2)cc1 | -112

SMILES | INHIBITION [%]
Cc1ccc(CN2CCOC3(CCCN(c4cccc(F)c4)C3)C2)o1 (configuration not stated) | 51.6
Cc1ccc(N2CC[C@@H]3[C@@H]2CCN3C(=O)Cc2ccsc2)nn1 | -93.9
Cc1ccc(C(=O)N2CCc3ncnc(-c4cnn(C)c4)c3CC2)o1 | -34.2
CC(C)c1nn(C)c(N2CCOCC2)c1CNCc1cscn1 | -72.2
CN(C)CCN1CCO[C@H]2CCN(C(=O)c3cccs3)CC[C@@H]21 | -47.1
Cc1nccn1CCCn1cncc1-c1ccc2c(c1)CC(C)N2C (configuration not stated) | 49.8
CCCn1ncc(CN2C[C@@H]3CCCN3C[C@@H]2Cc2ccccc2)c1C | 63.8
O=C(NCC1CC1)[C@@H]1CCO[C@@H]2CCN(Cc3ccc(F)cc3)C[C@H]21 | 22.5
Cc1cc(Nc2cnccn2)cc(C2CCCNC2)n1 (configuration not stated) | -27.1
CCc1noc(C(C)N(C)CC(=O)Nc2ccc(Cl)c(C(F)(F)F)c2)n1 (configuration not stated) | -75.8
Cn1ccnc1CN1CCC(F)(F)C2(CCN(c3cnccn3)C2)C1 (configuration not stated) | -1.72
COc1ccc(CN2C[C@H]3CN(Cc4ccncc4)C(=O)[C@H]3C2)cc1 | -22.1
Cc1nc(CN2CCN(C(=O)NC(C)c3cccnc3)CC2)cs1 (configuration not stated) | 56.3
COCCN1C[C@@H]2CN(c3cc(OC)ncn3)CCC[C@]2(C(=O)O)C1 | -84
CC(C)c1cc(NC(=O)c2ccncc2)[nH]n1 | -134
CC(=O)N1CCc2nc(-c3ccccc3)nc(NC(C)C)c2CC1 | -25.6
CC(=O)N1CCC(c2n[nH]cc2-c2ccnc(N)c2)C1 (configuration not stated) | -13.8
CCOc1ccc(OCCN2CCC(N3CCNC3=O)CC2)cc1 | -43.4
NC(=O)C1(Cc2ccc(-c3ccccc3)cc2)CCCNC1 (configuration not stated) | 61.1
CCN(Cc1ccncc1)c1cc(C2CCCNC2)nc(C)n1 (configuration not stated) | -121
Cc1nn(C)c(N2CCOCC2)c1CNC1CCc2ccccc21 (configuration not stated) | 45.3
